Laboratory results from the supplement of paper PMC8728848.
This is one part of a sample in which the strongest signals are shown more often than they occur.

Legend:
Assay in all cases: glycan array binding signal (z-score within array); higher = stronger binding
Conditions in all cases: glycan notation: IUPAC condensed, linker removed
[1] = biological target: Gal(b1-4)GlcNAc(b1-3)Gal(b1-4)GlcNAc
In short: (§1)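 Glycan array data came from 3228 arrays in the Consortium for Functional Glycomics database, and only arrays with an available protein sequence were kept. Glycan names were put into IUPAC-condensed notation, and columns mapping to the same glycan were averaged. The binding signal is a within-array Z-score, averaged across arrays of one protein sequence run at different concentrations or buffers and across linkers. A negative Z-score can be read as non-binding.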

[2] = biological target: Gal(b1-4)GlcNAc(b1-3)Gal(b1-4)GlcNAc(b1-3)Gal(b1-4)GlcNAc(b1-2)Man(a1-3)[Gal(b1-4)GlcNAc(b1-3)Gal(b1-4)GlcNAc(b1-3)Gal(b1-4)GlcNAc(b1-2)Man(a1-6)]Man(b1-4)GlcNAc(b1-4)[Fuc(a1-6)]GlcNAc
In short: as §1

[3] = biological target: Gal(b1-4)GlcNAc(b1-3)Gal(b1-4)GlcNAc(b1-3)[Gal(b1-4)GlcNAc(b1-3)Gal(b1-4)GlcNAc(b1-6)]GalNAc
In short: as §1

[4] = biological target: Gal3S(b1-4)[Fuc(a1-3)]GlcNAc
In short: as §1

[5] = biological target: GalNAc(a1-3)GalNAc
In short: as §1

[6] = biological target: GalNAc(a1-3)GalNAc(b1-3)Gal(a1-4)Gal(b1-4)GlcNAc
In short: as §1

[7] = biological target: GalNAc(b1-4)GlcNAc
In short: as §1

[8] = biological target: GalNAc(b1-4)GlcNAc(b1-2)Man(a1-3)[GalNAc(b1-4)GlcNAc(b1-2)Man(a1-6)]Man(b1-4)GlcNAc(b1-4)GlcNAc
In short: as §1

[9] = biological target: GalNAc(b1-4)GlcNAc6S
In short: as §1

[10] = biological target: GlcNAc(b1-2)[GlcNAc(b1-4)]Man(a1-3)[GlcNAc(b1-4)][GlcNAc(b1-2)Man(a1-6)]Man(b1-4)GlcNAc(b1-4)GlcNAc
In short: as §1

[11] = biological target: GlcNAc(b1-3)Gal(b1-4)GlcNAc(b1-6)[GlcNAc(b1-3)Gal(b1-3)]GalNAc
In short: as §1

[12] = biological target: GlcNAc(b1-3)[GlcNAc(b1-6)]Gal(b1-4)GlcNAc
In short: as §1

[13] = biological target: Man(a1-2)Man(a1-6)[Man(a1-3)]Man(a1-6)[Man(a1-2)Man(a1-2)Man(a1-3)]Man(b1-4)GlcNAc(b1-4)GlcNAc
In short: as §1

[14] = biological target: Man(a1-3)[Man(a1-6)]Man
In short: as §1

[15] = biological target: Man(a1-3)[Man(a1-6)]Man(a1-6)[Man(a1-2)Man(a1-3)]Man(b1-4)GlcNAc(b1-4)GlcNAc
In short: as §1

[16] = biological target: Man(a1-3)[Man(a1-6)]Man(a1-6)[Man(a1-3)]Man(b1-4)GlcNAc(b1-4)GlcNAc
In short: as §1

[17] = biological target: Neu5Ac(a2-3)Gal(b1-3)GalNAc
In short: as §1

[18] = biological target: Neu5Ac(a2-3)Gal(b1-3)[Fuc(a1-4)]GlcNAc(b1-3)Gal(b1-4)[Fuc(a1-3)]GlcNAc
In short: as §1

[19] = biological target: Neu5Ac(a2-3)Gal(b1-4)GlcNAc6S
In short: as §1

[20] = biological target: Neu5Ac(a2-3)Gal(b1-4)[Fuc(a1-3)]GlcNAc(b1-3)Gal
In short: as §1

[21] = biological target: Neu5Ac(a2-3)Gal(b1-4)[Fuc(a1-3)]GlcNAc(b1-3)GalNAc
In short: as §1

[22] = biological target: Neu5Ac(a2-3)[GalNAc(b1-4)]Gal(b1-4)Glc
In short: as §1

[23] = biological target: Neu5Ac(a2-6)Gal(b1-4)GlcNAc(b1-2)[Neu5Ac(a2-6)Gal(b1-4)GlcNAc(b1-6)]Man(a1-6)[Neu5Ac(a2-6)Gal(b1-4)GlcNAc(b1-2)Man(a1-3)][GlcNAc(b1-4)]Man(b1-4)GlcNAc(b1-4)GlcNAc
In short: as §1

[24] = biological target: Neu5Ac(a2-6)Gal(b1-4)GlcNAc(b1-3)Gal(b1-4)GlcNAc(b1-3)Gal(b1-4)GlcNAc(b1-2)Man(a1-3)[Neu5Ac(a2-6)Gal(b1-4)GlcNAc(b1-3)Gal(b1-4)GlcNAc(b1-3)Gal(b1-4)GlcNAc(b1-2)Man(a1-6)]GalNAc
In short: as §1

[25] = biological target: Neu5Ac(a2-8)Neu5Ac(a2-3)[GalNAc(b1-4)]Gal(b1-4)Glc
In short: as §1

B1: SP16665A-bot-344-23-344 (Bacteroides ovatus) (protein)
chain: SDNEFPDFDYQTVYFANQYGLRTIELGESEFVDNTLDNQHKMVIKAAWGGGYTNRNNVVINFKVDESLCDNLYFKDTDQPLVPMPASYYTLASDRIAIPKGQIMAGVEVQLTDDFFADEKSISENYVIPLLMTNVQGADSILQGKPVVENPVLTNAGDWSILPQNFVLYAVKYVNPWHGEYLRRGIDHATVAGTSKDIIRHEQFVENDEVVNISTKSMKDNLLTLKTKDESGKDISYTVRLSFAEDGSCTVHSGSQNVVVSGSGKFVSKGEKNSLGGKDRNAIYLDYTVNLTDNNIQLATKDTLVLRTRNVYGGKSLEVVRK
[1]
  glycan array binding signal (z-score): -0.125
[2]
  glycan array binding signal (z-score): 2.77
[3]
  glycan array binding signal (z-score): 0.116
[4]
  glycan array binding signal (z-score): -0.285
[5]
  glycan array binding signal (z-score): 1.35
[6]
  glycan array binding signal (z-score): -0.21
[7]
  glycan array binding signal (z-score): 1.18
[8]
  glycan array binding signal (z-score): 1.54
[9]
  glycan array binding signal (z-score): -0.085
[10]
  glycan array binding signal (z-score): 1.11
[11]
  glycan array binding signal (z-score): -0.227
[12]
  glycan array binding signal (z-score): -0.304
[13]
  glycan array binding signal (z-score): -0.087
[14]
  glycan array binding signal (z-score): -0.441
[15]
  glycan array binding signal (z-score): 0.003
[16]
  glycan array binding signal (z-score): -0.618
[17]
  glycan array binding signal (z-score): 1.94
[18]
  glycan array binding signal (z-score): 0.438
[19]
  glycan array binding signal (z-score): -0.405
[20]
  glycan array binding signal (z-score): -0.135
[21]
  glycan array binding signal (z-score): 1.76
[22]
  glycan array binding signal (z-score): -0.539
[23]
  glycan array binding signal (z-score): -0.263
[24]
  glycan array binding signal (z-score): -0.157
[25]
  glycan array binding signal (z-score): -0.466
